This is an account of results in publication PMC7862700, “An all-to-all approach to the identification of sequence-specific readers for epigenetic DNA modifications on cytosine”.

Common to all, as to assay: DAPPL (digital affinity profiling via proximity ligation, sequencing); 10 mM Tris-HCl pH 7.5, 50 mM NaCl, 1 mM DTT, 4% glycerol, room temperature, 30 min; GST-TFs on glutathione beads, 16-mer random dsDNA library, 0.1% formaldehyde crosslink after washing; high values mean tight binding
Conditions in all cases: protein: recombinant; tags: N-terminal GST; dsDNA, one strand shown

One assay has as its target T1, ELK1 (Homo sapiens, UniProt P19419 1-428).
T1 sequence: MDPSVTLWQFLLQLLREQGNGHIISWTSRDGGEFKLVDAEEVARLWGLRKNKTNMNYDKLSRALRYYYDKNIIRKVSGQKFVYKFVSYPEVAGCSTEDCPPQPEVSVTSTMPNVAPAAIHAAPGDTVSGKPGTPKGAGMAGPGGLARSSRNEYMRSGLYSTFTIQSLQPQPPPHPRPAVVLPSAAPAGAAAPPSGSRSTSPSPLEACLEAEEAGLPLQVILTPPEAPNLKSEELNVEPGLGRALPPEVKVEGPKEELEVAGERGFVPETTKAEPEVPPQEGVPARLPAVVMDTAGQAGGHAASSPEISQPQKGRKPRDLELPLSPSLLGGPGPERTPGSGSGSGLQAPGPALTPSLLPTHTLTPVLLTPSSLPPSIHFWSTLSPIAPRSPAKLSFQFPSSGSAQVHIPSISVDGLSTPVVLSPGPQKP
Summed up: (§1)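 GST fusions of human transcription factors were expressed in yeast and captured with glutathione beads. Once given DNA barcodes and pooled alongside a tag-only sample, they were incubated for 30 min at room temperature with 200 nmole of a random double-stranded 16-mer DNA library in Tris/NaCl/DTT/glycerol buffer, then washed, crosslinked (0.1% formaldehyde), proximity-ligated, PCR-amplified and sequenced on an Illumina NextSeq500. The binding signal of each hexamer is its read frequency for a factor divided by its frequency for the tag-only sample.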

The next assay has as its target T2, GABPA (Homo sapiens, UniProt Q06546 1-454).
T2 sequence: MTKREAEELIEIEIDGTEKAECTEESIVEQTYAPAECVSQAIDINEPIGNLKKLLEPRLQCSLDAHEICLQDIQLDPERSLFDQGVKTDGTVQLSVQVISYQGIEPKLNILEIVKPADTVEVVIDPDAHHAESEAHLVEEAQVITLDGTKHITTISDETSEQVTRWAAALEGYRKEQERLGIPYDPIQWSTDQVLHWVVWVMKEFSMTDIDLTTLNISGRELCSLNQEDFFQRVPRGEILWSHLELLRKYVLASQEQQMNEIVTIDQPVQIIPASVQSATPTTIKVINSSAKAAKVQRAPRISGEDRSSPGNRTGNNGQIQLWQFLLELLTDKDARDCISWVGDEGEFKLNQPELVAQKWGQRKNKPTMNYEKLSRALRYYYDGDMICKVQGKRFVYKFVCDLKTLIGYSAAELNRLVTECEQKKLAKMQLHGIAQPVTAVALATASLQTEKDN
The gist of the method:
as §1

In a further assay the target is T3, ERG (Homo sapiens, UniProt P11308 1-479).
T3 sequence: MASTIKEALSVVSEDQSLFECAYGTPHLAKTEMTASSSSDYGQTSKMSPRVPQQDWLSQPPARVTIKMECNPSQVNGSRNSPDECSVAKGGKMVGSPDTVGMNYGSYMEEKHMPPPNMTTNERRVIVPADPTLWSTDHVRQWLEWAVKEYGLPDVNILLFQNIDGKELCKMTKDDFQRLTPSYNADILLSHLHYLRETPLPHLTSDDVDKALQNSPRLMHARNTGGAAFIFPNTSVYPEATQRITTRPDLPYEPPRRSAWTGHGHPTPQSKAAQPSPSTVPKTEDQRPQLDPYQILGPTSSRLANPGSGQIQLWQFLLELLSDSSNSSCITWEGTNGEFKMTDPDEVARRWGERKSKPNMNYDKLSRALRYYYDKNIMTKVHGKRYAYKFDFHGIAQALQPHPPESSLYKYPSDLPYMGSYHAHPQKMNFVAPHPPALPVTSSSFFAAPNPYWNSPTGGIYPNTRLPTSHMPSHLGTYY
The gist of the method:
as §1

The next assay concerns the target ELF1 (Homo sapiens, UniProt P32519 1-619). The gist of the method:
as §1

The target of a further assay is T4, EHF (Homo sapiens, UniProt Q9NZC4 1-300).
T4 sequence: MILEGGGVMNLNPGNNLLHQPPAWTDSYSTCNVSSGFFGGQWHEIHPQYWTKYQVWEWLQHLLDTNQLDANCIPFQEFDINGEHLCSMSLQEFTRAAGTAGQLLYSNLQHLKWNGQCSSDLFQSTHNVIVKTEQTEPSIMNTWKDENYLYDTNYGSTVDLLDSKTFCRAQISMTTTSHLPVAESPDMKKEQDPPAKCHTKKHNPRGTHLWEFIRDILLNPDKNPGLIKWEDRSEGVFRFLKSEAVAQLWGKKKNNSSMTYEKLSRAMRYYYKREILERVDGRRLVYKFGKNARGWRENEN
Summed up: as §1

Another assay concerns the target SPIB (Homo sapiens, UniProt Q01892 1-262). Summed up: as §1
The target of a further assay is T5, FEV (Homo sapiens, UniProt Q99581 1-238).
T5 sequence: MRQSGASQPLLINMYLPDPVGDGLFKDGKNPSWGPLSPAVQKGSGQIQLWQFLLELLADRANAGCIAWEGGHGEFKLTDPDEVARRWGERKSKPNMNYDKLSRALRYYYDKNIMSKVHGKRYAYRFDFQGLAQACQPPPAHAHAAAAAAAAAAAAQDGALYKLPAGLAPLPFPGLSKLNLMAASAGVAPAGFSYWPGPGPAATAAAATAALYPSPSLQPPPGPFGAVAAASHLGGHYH
Summed up:
as §1

The next assay deals with ETV5 (Homo sapiens, UniProt P41161 1-510). The gist of the method: as §1
Chain of ETV5 (P41161 whole entry): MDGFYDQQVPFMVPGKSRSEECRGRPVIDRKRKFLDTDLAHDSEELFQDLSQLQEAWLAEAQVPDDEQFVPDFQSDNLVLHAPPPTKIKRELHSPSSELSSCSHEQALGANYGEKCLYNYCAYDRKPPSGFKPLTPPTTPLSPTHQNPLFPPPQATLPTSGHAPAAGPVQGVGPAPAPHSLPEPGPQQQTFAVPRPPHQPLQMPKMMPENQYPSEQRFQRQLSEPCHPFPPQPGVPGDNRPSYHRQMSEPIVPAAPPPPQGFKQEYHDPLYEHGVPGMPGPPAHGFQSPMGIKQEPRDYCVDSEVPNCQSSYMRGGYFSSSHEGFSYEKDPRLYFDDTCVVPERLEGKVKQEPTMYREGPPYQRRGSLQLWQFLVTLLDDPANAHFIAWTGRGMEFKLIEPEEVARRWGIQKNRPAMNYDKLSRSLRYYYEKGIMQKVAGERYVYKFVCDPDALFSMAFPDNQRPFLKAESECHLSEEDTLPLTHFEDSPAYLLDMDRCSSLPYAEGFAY
For a further assay, the target named is ELF4 (Homo sapiens, UniProt Q99607 1-663). Summed up: as §1
Chain of ELF4 (Q99607 whole entry): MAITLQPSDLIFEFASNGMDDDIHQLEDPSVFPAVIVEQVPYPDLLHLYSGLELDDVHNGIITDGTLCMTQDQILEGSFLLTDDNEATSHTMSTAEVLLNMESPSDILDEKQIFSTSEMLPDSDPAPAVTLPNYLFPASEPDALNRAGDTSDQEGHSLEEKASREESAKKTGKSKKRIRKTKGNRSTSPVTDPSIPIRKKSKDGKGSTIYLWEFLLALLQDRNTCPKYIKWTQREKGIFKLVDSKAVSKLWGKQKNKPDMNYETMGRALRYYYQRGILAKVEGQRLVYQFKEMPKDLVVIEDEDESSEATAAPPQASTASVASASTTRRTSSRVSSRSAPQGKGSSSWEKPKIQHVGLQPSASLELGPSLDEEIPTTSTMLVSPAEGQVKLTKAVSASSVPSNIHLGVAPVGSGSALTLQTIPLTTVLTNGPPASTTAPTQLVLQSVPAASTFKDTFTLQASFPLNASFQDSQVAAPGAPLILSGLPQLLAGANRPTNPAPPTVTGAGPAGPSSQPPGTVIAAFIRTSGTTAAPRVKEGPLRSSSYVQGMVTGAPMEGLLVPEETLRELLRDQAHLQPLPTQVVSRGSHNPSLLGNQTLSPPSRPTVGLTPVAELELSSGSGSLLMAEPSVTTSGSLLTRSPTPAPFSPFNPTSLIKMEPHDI
The target of the next assay is T6, ELK4 (Homo sapiens, UniProt P28324-2 1-405).
T6 sequence: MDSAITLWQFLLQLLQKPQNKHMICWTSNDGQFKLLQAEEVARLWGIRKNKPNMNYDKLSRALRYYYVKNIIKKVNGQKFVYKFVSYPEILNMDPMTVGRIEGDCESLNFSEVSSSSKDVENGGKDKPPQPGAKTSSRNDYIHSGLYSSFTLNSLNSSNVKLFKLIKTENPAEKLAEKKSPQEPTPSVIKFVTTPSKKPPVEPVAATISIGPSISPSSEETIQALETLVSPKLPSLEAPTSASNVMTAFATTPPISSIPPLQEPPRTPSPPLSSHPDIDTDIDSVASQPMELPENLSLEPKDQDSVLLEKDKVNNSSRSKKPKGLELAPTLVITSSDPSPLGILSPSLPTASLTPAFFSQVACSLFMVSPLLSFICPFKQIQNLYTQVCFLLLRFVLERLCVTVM
The gist of the method:
as §1

Chain of ELF1 (P32519 whole entry): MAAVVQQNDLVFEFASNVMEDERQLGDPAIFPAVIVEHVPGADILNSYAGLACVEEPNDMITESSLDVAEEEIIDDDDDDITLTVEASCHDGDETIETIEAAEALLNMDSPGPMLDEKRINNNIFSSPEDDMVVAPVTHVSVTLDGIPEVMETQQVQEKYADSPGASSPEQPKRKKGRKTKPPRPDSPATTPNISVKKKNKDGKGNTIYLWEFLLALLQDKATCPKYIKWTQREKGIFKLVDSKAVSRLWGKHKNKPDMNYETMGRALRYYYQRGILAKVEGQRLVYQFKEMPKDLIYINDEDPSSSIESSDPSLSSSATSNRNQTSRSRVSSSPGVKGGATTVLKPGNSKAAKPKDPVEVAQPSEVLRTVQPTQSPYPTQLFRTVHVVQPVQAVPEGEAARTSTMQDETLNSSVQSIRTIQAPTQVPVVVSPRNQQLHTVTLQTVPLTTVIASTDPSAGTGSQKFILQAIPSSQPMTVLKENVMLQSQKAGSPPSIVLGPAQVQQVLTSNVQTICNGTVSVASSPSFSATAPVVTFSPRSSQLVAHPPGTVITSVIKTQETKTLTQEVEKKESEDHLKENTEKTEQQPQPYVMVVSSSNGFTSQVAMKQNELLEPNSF
Chain of SPIB (Q01892 whole entry): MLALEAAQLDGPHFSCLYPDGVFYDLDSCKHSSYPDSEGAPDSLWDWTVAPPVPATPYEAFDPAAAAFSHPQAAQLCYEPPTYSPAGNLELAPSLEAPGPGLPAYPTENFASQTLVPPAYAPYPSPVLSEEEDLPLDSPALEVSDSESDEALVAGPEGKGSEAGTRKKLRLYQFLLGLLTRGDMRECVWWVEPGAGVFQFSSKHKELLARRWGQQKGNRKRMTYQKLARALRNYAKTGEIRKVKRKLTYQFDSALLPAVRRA

Take CATGCA: the binding signal is 1.08 fold enrichment (6-mer frequency, TF over GST control) in the assay with ELK1; 1.16 fold enrichment (6-mer frequency, TF over GST control) with GABPA; 1.04 fold enrichment (6-mer frequency, TF over GST control) with ERG; 1.1 fold enrichment (6-mer frequency, TF over GST control) in the assay with ELF1; 1.12 fold enrichment (6-mer frequency, TF over GST control) in the assay with EHF; 1.07 fold enrichment (6-mer frequency, TF over GST control) with SPIB. For the same sequence, the binding signal is 1.1 fold enrichment (6-mer frequency, TF over GST control) in the assay with FEV; 1.1 fold enrichment (6-mer frequency, TF over GST control) in the assay with ETV5; 1.11 fold enrichment (6-mer frequency, TF over GST control) with ELF4; 1.05 fold enrichment (6-mer frequency, TF over GST control) with ELK4.
